Bioassay records deposited in PubChem by several laboratories.
PG9 Ab binder – PG9 antibody binding by small molecule | TR-FRET gp120-PG9 antibody binding | inhibition, % at 6.7 µM | actives 0.43% (n = 360,000) | AID 624416; in the data active = inhibition above about 8.5%
PP5 primary – PP5 (human) phosphatase inhibition. P53041. purified PP5c, OMFP substrate fluorescence. inhibition, % at 6.7 µM. actives 0.18% (n = 320,000). AID 1987;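 active = inhibition above the campaign's mean inhibition across all tested compounds plus 3 SD, cut at about 9.5% in these data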;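 also: 0% = DMSO only and 100% = 100 µM cantharidin control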
PP1 counter – PP1-alpha (human) inhibition in PP5 counter-screen; P62136; actives 0.9% (n = 320,000); AID 2235; inhibition, % at 6.7 µM; purified PP1alpha, OMFP fluorescence;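 active = inhibition above the mean inhibition of all tested compounds plus 3 SD, computed separately for each screening campaign, cut at about 15% in these data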
KLK7 zymogen act – activates the human kallikrein-7 zymogen; P49862; purified proKLK7, EDANS-DABCYL substrate fluorescence; 100% is mature enzyme control, 0% vehicle; activation, % at 7 µM; actives 0.9% (n = 370,000); AID 652039;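 active = activation above the mean of all tested compounds plus 3 SD, computed per campaign excluding outliers beyond control limits, cut at about 13% in these data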
Target sequence (P49862 whole entry, looked up): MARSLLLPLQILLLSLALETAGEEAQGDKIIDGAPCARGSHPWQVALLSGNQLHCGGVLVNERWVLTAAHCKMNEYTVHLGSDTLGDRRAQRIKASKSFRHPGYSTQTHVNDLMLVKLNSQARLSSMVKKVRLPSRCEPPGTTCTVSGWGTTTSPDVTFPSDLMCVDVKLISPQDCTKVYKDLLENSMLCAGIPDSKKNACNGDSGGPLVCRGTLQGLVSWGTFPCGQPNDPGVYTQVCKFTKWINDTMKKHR
GASC-1 inh – blocks human GASC-1 demethylase activity | GST-JMJD2C(1-420) H3K9me3 demethylation, DELFIA europium | inhibition, % at 2.35 µM | actives 0.069% (n = 330,000) | AID 2099;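 active = more than half of a compound's replicate wells show inhibition beyond 50%, single wells judged on their own value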;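 also: signal counts dimethyl H3K9 product captured on neutravidin plate; 0% = median of DMSO wells and 100% = 0.3 times that DMSO median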
Target sequence (Q9H3R0 1-420 limits assumed): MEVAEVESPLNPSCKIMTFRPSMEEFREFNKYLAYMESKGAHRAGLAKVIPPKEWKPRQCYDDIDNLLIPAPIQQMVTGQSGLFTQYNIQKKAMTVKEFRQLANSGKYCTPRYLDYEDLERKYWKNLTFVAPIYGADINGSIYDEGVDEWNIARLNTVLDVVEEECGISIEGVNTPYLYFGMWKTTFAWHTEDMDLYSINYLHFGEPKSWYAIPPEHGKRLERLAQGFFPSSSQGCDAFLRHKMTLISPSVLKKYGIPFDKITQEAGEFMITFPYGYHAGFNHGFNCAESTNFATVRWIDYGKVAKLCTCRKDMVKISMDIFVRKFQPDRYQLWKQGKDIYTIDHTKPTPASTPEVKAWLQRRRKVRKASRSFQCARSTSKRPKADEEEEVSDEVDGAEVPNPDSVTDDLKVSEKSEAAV
Rev-erbA mod – Rev-erb alpha (human) modulation; actives 0.79% (n = 370,000); Rev-erbα–FITC-DNA binding, fluorescence polarization, 90 min; P20393; activity, % at 10 µM;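 active = activity above about 14%, limit read from the data; passing the limit was not always enough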;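 also: 0% = DMSO wells with 35 nM protein and 100% = DMSO wells with 750 nM protein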
PG9 bind confirm – PG9 antibody binding, confirmed; actives 90% (n = 1,500); inhibition, % at 6.7 µM; TR-FRET PG9 antibody binding, biochemical; shares compounds with PG9 Ab binder; in the data active = inhibition above about 9%
PGV04 Ab binding – binds control antibody PGV04 in PG9 binder counter-screen; inhibition, % at 6.7 µM; shares compounds with PG9 Ab binder; actives 95% (n = 1,500); AID 651604; TR-FRET PGV04 antibody-gp120 binding, biochemical; in the data active = inhibition above about 9.5%
PG9 bind DR – PG9 antibody binding, dose response. shares compounds with PG9 Ab binder. TR-FRET PG9 antibody-gp120 binding inhibition. IC50, µM. 95 tested, under 10 active. AID 651848; in the data active = IC50 below about 10 µM
PGV04 DR counter – binds control antibody PGV04 in PG9 counter-screen. TR-FRET binding to control antibody PGV04. IC50, µM. shares compounds with PG9 Ab binder. actives 20% (n = 95)
PG126 DR counter – binds control antibody PG126 in PG9 counter-screen | shares compounds with PG9 Ab binder | TR-FRET binding to antibody PG126, counterscreen | IC50, µM | actives 20% (n = 95)
* = called active by the depositor; i = inactive; x = no result shown. Rows were chosen to be rich in hits. Some 2.8% of all compounds tested hit in one or more screens of this group. Rule as the data show it, unless noted: active = IC50 below about 9 µM; inactive = the rest.

SMILES	PG9 Ab binder	PP5 primary	PP1 counter	KLK7 zymogen act	GASC-1 inh	Rev-erbA mod	PG9 bind confirm	PGV04 Ab binding	others
Cc1ccc(NC(=O)Cn2cc(S(=O)(=O)c3ccc(C)cc3)c(=O)c3cc(F)ccc32)cc1	12.8*	0.5	-4.2	-0.1	3.2	18.0	36.4*	62.3*
COc1ccccc1C(=O)n1ccc2ccc(-c3ccc4ccn(Cc5ccccc5)c4c3)cc21	x	x	x	-25.5	x	5.1	x	x
CCCOc1cccc(C2C(C(=O)c3cc4ccccc4o3)=C(O)C(=O)N2c2cc(C)on2)c1 (stereo not drawn)	17.6*	3.9	25.8*	1.0	3.2	1.9	23.7*	38.4*
O=C(C1=C(O)C(=O)N(Cc2ccco2)C1c1cccnc1)c1cc2ccccc2o1 (stereo not drawn)	15.3*	2.8	5.8	-0.1	-17.0	-1.6	30.8*	46.2*
O=C(c1ccc(Cl)cc1)N1CCC(Oc2cccnc2)CC1	x	x	x	-0.3	x	-1.6	x	x
CC(=O)Nc1ccc(NC(=O)COc2ccc(-c3ccc(C#N)cc3)cc2)cc1	9.0*	-2.2	16.6*	-0.9	-3.7	-1.1	11.8*	17.6*
O=C(Nc1sc2c(c1C(=O)NCc1ccco1)CCCC2)c1ccc2c(c1)OCO2	15.2*	-0.5	5.1	-51.9	-12.7	-1.8	8.6*	19.5*
Cc1cccc(C)c1NC(=O)Cn1nc(-c2ccc(Cl)s2)ccc1=O	11.1*	2.3	-1.1	0.0	-1.8	-1.4	6.9	8.7
Cc1sc2ncnc(Sc3ccccc3C(=O)O)c2c1C	31.1*	0.6	-5.0	-0.1	-3.9	-1.2	37.2*	46.4*
NS(=O)(=O)c1ccc(CCNC(=O)c2ccc(-c3ccccc3)cc2)cc1	12.1*	1.0	13.7	-0.7	4.7	-1.9	21.1*	13.8*	PG9 bind DR=>67.1;PGV04 DR counter=>67.1;PG126 DR counter=>67.1
COC(=O)[C@]1(C#N)CC(=O)N(Cc2ccc(Cl)cc2)[C@@H]1c1ccc(OC)cc1	x	x	x	-0.3	x	-0.9	x	x
CCOC(=O)c1cnc2c(Cl)cc(Cl)cc2c1NCCOCCO	13.0*	-1.4	2.5	-0.7	6.4	-2.9	9.7*	12.1*
CCOC(=O)CNC(=S)N(CCCN1CCN(C)CC1)Cc1cccs1	13.4*	-1.0	-2.6	-0.2	-12.0	2.2	5.0	9.8*
CN(Cc1c(O)ccc2c1oc(=O)c1ccccc12)C1CCCCC1	9.9*	4.1	9.9	-2.5	19.8	-3.5	11.7*	16.7*
Cc1nc(N2CCC(C)CC2)c2c(C)c(C(=O)Nc3ccc(C(F)(F)F)cc3)sc2n1	41.5*	2.0	-4.9	0.1	-1.4	15.2	7.8	11.1*
COc1ccc(-c2csc(-n3ncc(C(=O)O)c3C(F)(F)F)n2)cc1	16.2*	-5.0	-1.3	-0.1	4.5	-1.4	21.8*	36.1*
COC(=O)[C@]12C[C@H](CC(=O)NCc3ccc(C)o3)C(=O)N(Cc3ccco3)C1=C[C@H](C1CCCC1)O[C@@H]2C	x	x	x	-0.2	x	6.3	x	x
CN1C(=O)c2cc(NC(=O)C3CCOCC3)ccc2OC[C@@H]2O[C@@H](CC(=O)NCc3ccccc3F)CC[C@@H]21	x	x	x	-0.1	x	-9.3	x	x
CC(C)(C)OC(=O)NCCc1ccccc1/C=C/S(=O)(=O)NCc1ccccc1	x	x	x	0.0	x	5.1	x	x
CCCc1nc2c(C)cc(Br)cn2c1Cc1cccc(Cl)c1	1.0	x	x	0.6	x	2.0	x	x
O=C(Nc1cccc(-c2nnc(-c3ccccc3)o2)c1)c1ccco1	0.9	0.5	-2.6	-0.3	-1.8	4.2	x	x
O=C(C[C@H]1CC[C@@H](NC(=O)Nc2ccc3c(c2)OCO3)[C@@H](CO)O1)NCc1ccccc1	14.3*	x	x	0.7	x	4.5	7.7	19.2*
CN(C)CCCN1C(=O)C(O)=C(C(=O)c2cc3ccccc3o2)C1c1ccccc1 (stereo not drawn)	35.6*	4.8	5.6	-0.2	-3.8	2.3	37.1*	55.1*
CC(=O)Nc1sc2c(c1-c1nc(-c3ccccc3)cs1)CCN(C(C)C)C2	x	x	x	x	x	3.5	x	x
N#Cc1ccc(-c2ccc(Cl)cc2)nc1SCC(=O)c1cccc(Cl)c1	0.5	1.4	-0.6	0.4	x	4.8	x	x
SMILES	PG9 Ab binder	PP5 primary	PP1 counter	KLK7 zymogen act	GASC-1 inh	Rev-erbA mod	PG9 bind confirm	PGV04 Ab binding	others
O=C(Nc1nnc(SCc2ccc(F)cc2)s1)c1ccc2ncsc2c1	9.7*	x	x	-0.4	6.4	12.4	19.4*	25.4*
CCCCOc1ccc(C(=O)Nn2c(-c3cccs3)nc3ccccc3c2=O)cc1	30.5*	4.3	-1.8	-81.1	-12.1	11.1	36.8*	59.1*
COC(=O)C1=C(C)N(C)C(=NCc2ccc3c(c2)OCO3)NC1c1ccc(C(F)(F)F)cc1 (stereo not drawn)	-0.4	x	x	-0.3	x	-2.7	x	x
COc1cc(C)c(C2NC(=O)c3ccccc3N2)cc1C (stereo not drawn)	-1.5	x	x	4.5	x	-2.8	x	x
COc1ccc(OCC(=O)Nc2cc(S(=O)(=O)N3CCCC3)ccc2OCC(F)(F)F)cc1	9.3*	x	x	-0.1	x	0.8	21.2*	28.4*
CN1C2=N[C@@H](c3ccc4c(c3)OCO4)CC(=O)N2/C(=C\c2ccccc2)[C@@H]1c1ccccc1	x	x	x	x	x	-4.8	x	x
CC(=O)Nc1ccc(S(=O)(=O)Nc2nc3ccccc3nc2Cl)cc1	16.6*	-1.6	-2.1	0.8	-2.3	2.4	25.3*	31.7*
O[C@H](COc1cccc(F)c1)CN1CCC(C(O)(c2ccccc2)c2ccccc2)CC1	x	x	x	1.0	x	9.9	x	x
O=C(C1=C(O)C(=O)N(CC2CCCO2)C1c1ccc(Cl)cc1Cl)c1ccco1 (stereo not drawn)	10.7*	2.1	12.3	1.4	6.1	-4.8	19.0*	23.4*
COc1cc(-n2c(C)nc3cc(C(=O)N4CCCCC4)ccc32)cc(OC)c1OC	x	x	x	0.1	x	-8.1	x	x
N#Cc1cccc(NC(=O)CSc2nnc(-c3n[nH]c4ccccc34)o2)c1	9.4*	1.3	-4.6	0.3	-1.3	-5.0	8.2	10.3*
O=C(Nc1nc(Cc2ccccc2)c(Cc2ccccc2)n1Cc1ccccc1)c1ccccc1	x	x	x	-10.7	x	6.5	x	x
C#CCOCCOCCOCCNc1nc(N2CCOCC2)nc(N2CCN(C(=O)CCCCCCCCCCNC(=O)[C@@H](CCSC)n3cc(CCO)nn3)CC2)n1	-0.2	2.5	-0.8	0.2	3.1	0.1	x	x
